GLD-1 RNA inh: GLD-1-TGE RNA interaction inhibition (C. elegans); Q17339; purified GLD-1 + fluorescein TGE RNA, fluorescence polarization; inhibition, % at 5.96 µM; actives 0.44% (n = 320,000);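 active = percent inhibition above a per-plate cutoff, the plate mean of test compounds plus 3 SD, cut at about 30% in these data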;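 note: 0% = DMSO wells with GLD-1 and probe and 100% = wells lacking GLD-1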
MCL1-BIM inh: inhibitors of human MCL1 binding to BIM-BH3 peptide. GST-MCL1 / FITC-Bim-BH3 fluorescence polarization. actives 0.68% (n = 320,000). AID 2057. inhibition, % at 10.9 µM;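 active = inhibition above the mean inhibition of all tested compounds plus 3 SD, set per campaign, cut at about 40% in these data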;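 note: 0% = DMSO wells and 100% = unlabeled Bim-BH3 peptide control; higher means more loss of mP so more displacement of Bim peptide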
Target sequence (Q07820 whole entry, looked up): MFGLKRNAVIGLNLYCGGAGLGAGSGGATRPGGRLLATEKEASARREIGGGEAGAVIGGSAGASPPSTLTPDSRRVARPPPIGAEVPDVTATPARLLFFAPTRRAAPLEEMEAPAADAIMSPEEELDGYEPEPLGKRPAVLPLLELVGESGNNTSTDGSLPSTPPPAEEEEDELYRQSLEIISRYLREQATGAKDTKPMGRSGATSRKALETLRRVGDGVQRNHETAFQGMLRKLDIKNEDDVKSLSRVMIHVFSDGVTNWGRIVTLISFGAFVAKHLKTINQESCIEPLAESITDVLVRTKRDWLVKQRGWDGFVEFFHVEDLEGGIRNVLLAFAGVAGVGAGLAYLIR
MEX-5 binding: C. elegans MEX-5 TCR-2 RNA binding activity; Q9XUB2; MEX-5/FITC-TCR2 RNA binding, fluorescence polarization; hits give low values; activity score (negative = inhibition of binding), % at 10 µM; actives 0.38% (n = 300,000); AID 1832;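 active = inhibition past about -25% in most replicates, and total fluorescence under double the plate's negative control median, limit read from the data; inconclusive = replicates evenly split on the limit, or fluorescence at least double controls; inactive = too little inhibition in most replicates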;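 note: 0% = DMSO and -100% = 5 µM competing unlabeled TCR2 RNA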
LANA-H2B inh: blocks KSHV LANA binding to histone H2A/H2B; actives 0.6% (n = 320,000); Q9QR71; AID 2629; inhibition, % (concentration not given with the values); cell-free LANA-H2A/H2B peptide, fluorescence polarization; in the data active = inhibition mostly above about 10%, no sharp cut-off; inactive = mostly below about 6.7%
CR mimetic SO: caloric restriction mimetics inhibiting age-related superoxide in yeast | S. cerevisiae aged cells, superoxide DHE fluorescence; hits give low values | superoxide response (% of plate mean), % at 10 µM | actives 0.18% (n = 330,000);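 active = superoxide response under a set limit, about three screen SD below normal, cut at about 65% in these data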;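 note: yeast aged for seven days with compound at 30 °C before DHE staining; 100% = average MFI of all compound-treated wells on the plate with controls excluded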
BCLXL inh: inhibitors of human Bcl-xL; inhibition, % at 10.9 µM; GST-Bcl-xL / FITC-Bim BH3 peptide fluorescence polarization; actives 0.7% (n = 320,000); Q07817;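 active = inhibition above the mean of all tested compounds plus 3 SD, cutoff set per campaign, cut at about 30% in these data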;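 note: 0% = DMSO wells and 100% = unlabeled Bim-BH3 peptide competitor; inhibitors lower millipolarization by displacing the labeled peptide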
* marks the source's active call; other numbers are inactive results; ? = inconclusive; / = not tested or not shown; + = active, no number. Sampled rows, rich in hits. Any-hit rate of the full collection: about 1.9%.

SMILES	GLD-1 RNA inh	MCL1-BIM inh	MEX-5 binding	LANA-H2B inh	CR mimetic SO	BCLXL inh
CN1C(=O)NC(=O)/C(=C/c2ccc([N+](=O)[O-])s2)C1=O	11	18	-11	4	93	14
O=C1/C(=C/c2ccccc2)C[C@@]2(O)[C@H]3Cc4ccc(O)c5c4[C@@]2(CCN3CC2CC2)C1O5 (some centres not stated)	-5	/	/	/	105	/
CC(C)[N+]12CCC(CC1)C(C(O)(c1ccccc1)c1ccccc1)C2 (configuration not stated)	2	-16	-1	0	101	2
CC(=O)CCC(C)=O	3	-1	/	+	95	7
Cc1cccc(N2C(=O)NC(=O)/C(=C\c3cc(C)n(-c4sc5c(c4C#N)CCCC5)c3C)C2=O)c1C	-16	-12	1	2	46*	-3
CC(=O)O[C@H]1CC[C@@]2(C)C(=CC(=O)C3C2CC[C@@]2(C)C3C[C@H](OC(C)=O)[C@@H]2OC(C)=O)C1 (some centres not stated)	-3	/	/	1	93	/
CCOC(=O)Cc1csc(NC(=O)c2c(O)c3ccccc3n(CCC(C)C)c2=O)n1	2	5	0	15*	97	-4
COC(=O)Cn1cc(C=C2C(=O)N(C)C(=O)N(C)C2=O)c2ccccc21	-9	-14	-80*	-1	86	-5
C/C=C1/C[N+]2(C)CCC34C(=C(C=O)[C@H]1C[C@@H]32)Nc1ccccc14 (some centres not stated)	8	-19	/	-1	121	-3
COC(=O)C1=C(c2ccc(F)cc2OCc2ccccc2)C[C@@H]2CC[C@H]1N2C(=O)NCc1ccc2c(c1)OCO2	8	6	/	3	98	4
CCOc1ccc(N2C(=O)/C(=C/c3ccco3)C(=O)NC2=S)cc1	-22	-25	1	6	101	-18
O=[N+]([O-])c1ccc(NCc2ccc(Cl)cc2)c2ccncc12	1	1	0	-2	99	6
C=CC(=O)NCNC(=O)C=C	3	1	/	10*	108	1
N#CC(C#N)=Cc1ccc(O)c(O)c1	1	5	/	-1	86	6
C=C(C)[C@@]12OC3(c4ccccc4)O[C@@H]1C1[C@@H]4O[C@]4(CO)[C@@H](O)[C@]4(O)C(=O)C(C)=C[C@H]4[C@@]1(O3)[C@H](C)[C@H]2OC(=O)/C=C/C=C/c1ccccc1 (some centres not stated)	2	0	1	-3	103	0
CC/C(=C\C=C\[C@@H]1C=C[C@@H]2CCC[C@H]2[C@@H]1C(=O)c1ccc[nH]1)[C@@H]1O[C@@H]([C@@H](C)C(=O)O)CC[C@@H]1C	14	32	?	-1	88	34*
CCOC(=O)c1c(-n2c(C)cc(C=C3C(=O)NC(=O)NC3=O)c2C)sc2c1CCCC2	2	-5	-45*	10	104	-2
Cc1cc(/C=C2\C(=O)NC(=O)N(c3ccccc3F)C2=O)c(C)n1-c1cc(C(=O)O)cc(C(=O)O)c1	12	18	-3	1	90	12
CCOC(=O)C1(c2ccccc2)CCN(CC(=O)Nc2cccc3ccccc23)CC1	4	5	0	1	95	4
CCCCn1c(O)c(C(CC)=NCCc2ccccc2)c(=O)[nH]c1=O	9	5	-1	4	105	5
CN1C(=O)NC(=O)/C(=C\c2ccc([N+](=O)[O-])o2)C1=O	23	39	-61*	-4	94	39*
CN1C(=O)NC(=O)/C(=C/c2ccc([N+](=O)[O-])o2)C1=O	5	27	-43*	4	92	30*
CN(C)c1ccc(N=Cc2c(O)n(CCC3=CCCCC3)c(=O)[nH]c2=O)cc1	-2	7	-63*	-2	92	7
Cc1ccccc1N	3	1	/	-1	89	9
O=C(CCN1CCCCC1)Nc1ccc(Br)cc1C(=O)c1ccccc1	1	9	0	19*	99	11
COc1ccc(-c2nc3ccc(C(=O)N4CCC5(CC4)OCCO5)cc3nc2-c2ccc(OC)cc2)cc1	-3	1	5	2	145	0
NCc1cc(=O)[nH]o1	1	14	/	-1	88	10
